Results: the supplement of paper PMC7724964

What was measured:
Assay in all cases: phage ELISA signal ratio (GST-PRM binding over GST background); higher = stronger binding of peptide-phage to the PRM
[1] = molecular target: WDR5 20-334 WD40 (domain begin residue: 20, domain end residue: 334), P61964
Outline: (§1)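 An M13 phage library with randomized hexadecapeptides on the gene-8 major coat protein, each peptide lacking cysteine and flanked by glycine, was selected for five rounds against human peptide recognition domains fused to the C-terminus of glutathione S-transferase (GST) and expressed in 96-well plates. Approximately 48 clones from rounds 4 and 5 went to phage ELISA. The reported value is the ELISA signal on the GST-domain fusion over the signal on GST alone, and positive clones were sequenced.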

[2] = molecular target: T1, VCL 1-259 Vinculin (domain begin residue: 1, domain end residue: 259), P18206
T1 chain: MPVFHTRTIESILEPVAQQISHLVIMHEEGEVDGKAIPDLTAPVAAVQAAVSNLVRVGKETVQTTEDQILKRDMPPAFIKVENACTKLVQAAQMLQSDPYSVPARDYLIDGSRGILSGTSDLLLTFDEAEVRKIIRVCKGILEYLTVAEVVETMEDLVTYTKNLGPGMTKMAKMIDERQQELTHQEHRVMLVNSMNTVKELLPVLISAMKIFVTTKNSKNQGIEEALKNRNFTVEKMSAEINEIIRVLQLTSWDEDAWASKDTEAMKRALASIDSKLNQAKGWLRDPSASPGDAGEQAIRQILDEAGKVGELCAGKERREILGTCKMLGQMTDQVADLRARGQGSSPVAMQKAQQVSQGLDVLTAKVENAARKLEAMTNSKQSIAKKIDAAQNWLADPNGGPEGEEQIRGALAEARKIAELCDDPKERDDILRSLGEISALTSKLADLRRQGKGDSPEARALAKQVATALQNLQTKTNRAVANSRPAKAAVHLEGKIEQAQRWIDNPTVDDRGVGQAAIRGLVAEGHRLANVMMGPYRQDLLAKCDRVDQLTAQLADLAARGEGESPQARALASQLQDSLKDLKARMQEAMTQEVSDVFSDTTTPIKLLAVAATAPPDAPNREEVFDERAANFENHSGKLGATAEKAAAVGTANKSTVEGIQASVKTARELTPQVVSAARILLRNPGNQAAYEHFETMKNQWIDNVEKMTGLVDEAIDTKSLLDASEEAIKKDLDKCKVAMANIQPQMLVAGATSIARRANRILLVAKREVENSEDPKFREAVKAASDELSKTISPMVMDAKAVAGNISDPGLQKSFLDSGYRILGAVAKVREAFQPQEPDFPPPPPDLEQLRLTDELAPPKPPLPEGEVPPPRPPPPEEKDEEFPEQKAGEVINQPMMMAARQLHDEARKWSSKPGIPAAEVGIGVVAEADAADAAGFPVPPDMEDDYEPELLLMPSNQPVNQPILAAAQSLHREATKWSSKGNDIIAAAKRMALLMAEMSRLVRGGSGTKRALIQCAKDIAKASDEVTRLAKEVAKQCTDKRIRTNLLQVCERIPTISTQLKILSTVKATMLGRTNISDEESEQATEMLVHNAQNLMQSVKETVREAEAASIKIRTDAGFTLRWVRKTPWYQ
Outline: as §1

[3] = molecular target: VASP 1-114 WH1 (domain begin residue: 1, domain end residue: 114), P50552
VASP 1-114 WH1 (domain begin residue: 1, domain end residue: 114), P50552, sequence (P50552 whole entry): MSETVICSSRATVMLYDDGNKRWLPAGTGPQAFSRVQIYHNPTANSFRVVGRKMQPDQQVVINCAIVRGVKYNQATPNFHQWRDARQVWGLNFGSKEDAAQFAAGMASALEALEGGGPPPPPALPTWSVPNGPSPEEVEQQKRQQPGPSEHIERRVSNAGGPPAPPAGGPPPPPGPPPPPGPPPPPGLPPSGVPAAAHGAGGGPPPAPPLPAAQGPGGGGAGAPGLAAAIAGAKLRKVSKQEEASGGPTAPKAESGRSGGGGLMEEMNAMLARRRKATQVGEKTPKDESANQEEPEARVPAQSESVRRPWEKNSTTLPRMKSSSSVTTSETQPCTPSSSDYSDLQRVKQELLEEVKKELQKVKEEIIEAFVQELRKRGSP
Outline: as §1

[4] = molecular target: T2, WDR74 1-387 WD40 (domain begin residue: 1, domain end residue: 387), Q6RFH5
T2 chain: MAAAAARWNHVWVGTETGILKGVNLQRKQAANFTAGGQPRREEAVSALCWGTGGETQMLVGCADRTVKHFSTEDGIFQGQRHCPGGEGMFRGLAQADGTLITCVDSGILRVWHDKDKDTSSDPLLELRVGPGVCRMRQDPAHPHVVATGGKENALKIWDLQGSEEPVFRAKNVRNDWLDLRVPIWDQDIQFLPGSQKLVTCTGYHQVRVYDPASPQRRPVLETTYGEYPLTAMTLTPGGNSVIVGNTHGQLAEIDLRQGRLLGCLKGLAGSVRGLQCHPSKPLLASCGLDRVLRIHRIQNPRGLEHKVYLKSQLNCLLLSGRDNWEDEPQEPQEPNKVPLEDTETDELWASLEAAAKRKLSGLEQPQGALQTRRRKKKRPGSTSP
Outline: as §1

GRWVPWDQNVTTSDES
phage ELISA signal ratio [1]: 23.4

WPDDLDWGTWLETLPL
phage ELISA signal ratio [2]: 13.3

HPQEWSAEEIMVGILY
phage ELISA signal ratio [2]: 14.1

IKETAHMDERPKMISR
phage ELISA signal ratio [1]: 15.8

DNWYWEAWDAAFLTNG
phage ELISA signal ratio [2]: 20.4

KKPVPMRWEHTYTETM
phage ELISA signal ratio [1]: 20.2

WPPAPPTEQHRQMWAK
phage ELISA signal ratio [3]: 7.1

FDTPLWEQAMWEALGE
phage ELISA signal ratio [2]: 13.2

VPSLVMPQDQPVMVSR
phage ELISA signal ratio [1]: 12.8

STQKDNNWPLPPVMEE
phage ELISA signal ratio [3]: 21.6

DMWAMWHEWVEQEPQD
phage ELISA signal ratio [4]: 2.88

NARTDAWWSQQSLQQH
phage ELISA signal ratio [1]: 9.86

RTEPYQWMKAAGFPTS
phage ELISA signal ratio [1]: 9.24

NTVEWQDMEGHLLGIV
phage ELISA signal ratio [2]: 15.3

FPQMWQSPDFWEDWLL
phage ELISA signal ratio [2]: 12.6

PRYKPHNRTEPVPLMA
phage ELISA signal ratio [1]: 18.7

WDPQADWQEQVQYWLV
phage ELISA signal ratio [2]: 20.4

AARTHAQEYHKGIMAS
phage ELISA signal ratio [1]: 21.6

GAARTQGVEWHSQHSH
phage ELISA signal ratio [1]: 14.9

ARTWYMHQQEAMADQK
phage ELISA signal ratio [1]: 26.3

WGSEDTQYWLEYVNSV
phage ELISA signal ratio [2]: 24.6

HEIWETDWQWIIDQAY
phage ELISA signal ratio [2]: 20.4

VDDQEWPNMEMLLGIV
phage ELISA signal ratio [2]: 17.4

TAHDWIDEWLVQAMLQ
phage ELISA signal ratio [2]: 20.3

LDMFWPEPPMFNREIP
phage ELISA signal ratio [3]: 24.9

MMPTTEDGWEMWLAEL
phage ELISA signal ratio [2]: 21.4

RTEPYVHQQPTPQAPA
phage ELISA signal ratio [1]: 12.4

DNFENWIENWLLEYNG
phage ELISA signal ratio [2]: 9.78

SDDWFFDLTHSIISTD
phage ELISA signal ratio [2]: 18.4

LWDWTPETEQWFQEIV
phage ELISA signal ratio [2]: 13.5

AARTQWYLAAVAEQAP
phage ELISA signal ratio [1]: 12.9

ETQDPPEVRQYTMVSR
phage ELISA signal ratio [1]: 13.8

MPPWTEDAESWHMWLI
phage ELISA signal ratio [2]: 14.8

GRWVPVQDVPRFEIED
phage ELISA signal ratio [1]: 19

LTGEIWDAEKVIHYVM
phage ELISA signal ratio [2]: 11.1

FELAGRWEPLMMYEWV
phage ELISA signal ratio [1]: 12.8

APVVHDFDAYKMLMQL
phage ELISA signal ratio [2]: 17.2

QRTMAWKSENHLMPHS
phage ELISA signal ratio [1]: 16.4

QQVFQDHSNHQMMISR
phage ELISA signal ratio [1]: 14

EYHPRWGYIMAQASDS
phage ELISA signal ratio [1]: 11

RWEPHAWQADQVEATK
phage ELISA signal ratio [1]: 14

SARTGYDNYLKPSSQQ
phage ELISA signal ratio [1]: 22

VEFWWSDTSARTLPFK
phage ELISA signal ratio [1]: 9.42

QIWSLWVEGMMYQPDN
phage ELISA signal ratio [4]: 2.75

LDSFWDAENVIRSIMI
phage ELISA signal ratio [2]: 12.9

RTDPEQYQRTMMVPRG
phage ELISA signal ratio [1]: 12.1

WWEQDQDWEEFVNAIE
phage ELISA signal ratio [2]: 16.9

QRTMAWKSEDHLMPQS
phage ELISA signal ratio [1]: 14.9

NLETWAWPPWPQEFND
phage ELISA signal ratio [3]: 23.3

YWDAGEVMAQIIQSAH
phage ELISA signal ratio [2]: 11.9

WHWPELQDLMSIGMDE
phage ELISA signal ratio [4]: 2.99

SARTSHWVPMEWNHLQ
phage ELISA signal ratio [1]: 14

NWDIWPDWPPTQSVMW
phage ELISA signal ratio [3]: 5.89

QMIEFWTEEEIMHWVH
phage ELISA signal ratio [2]: 13.6

SARSEPYPSTNFTWTH
phage ELISA signal ratio [1]: 25.7

RTEYLNWQEHRTVSKE
phage ELISA signal ratio [1]: 11

PEQERINRKTYQMVSR
phage ELISA signal ratio [1]: 13
